Screening data from PubChem BioAssay.
Sampled rows, rich in hits. Any-hit rate of the full collection: about 0.74%.
p97 inhibitor – human p97 ATPase inhibition; P55072; recombinant p97 ATPase, Kinase-Glo ATP luminescence, 3 h; inhibition, % at 8 µM; 0.42% of 220,000 active; in the data active means inhibition above about 15%;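 further: 0% = DMSO vehicle and 100% = wells lacking enzyme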
Target sequence (P55072 whole entry, looked up): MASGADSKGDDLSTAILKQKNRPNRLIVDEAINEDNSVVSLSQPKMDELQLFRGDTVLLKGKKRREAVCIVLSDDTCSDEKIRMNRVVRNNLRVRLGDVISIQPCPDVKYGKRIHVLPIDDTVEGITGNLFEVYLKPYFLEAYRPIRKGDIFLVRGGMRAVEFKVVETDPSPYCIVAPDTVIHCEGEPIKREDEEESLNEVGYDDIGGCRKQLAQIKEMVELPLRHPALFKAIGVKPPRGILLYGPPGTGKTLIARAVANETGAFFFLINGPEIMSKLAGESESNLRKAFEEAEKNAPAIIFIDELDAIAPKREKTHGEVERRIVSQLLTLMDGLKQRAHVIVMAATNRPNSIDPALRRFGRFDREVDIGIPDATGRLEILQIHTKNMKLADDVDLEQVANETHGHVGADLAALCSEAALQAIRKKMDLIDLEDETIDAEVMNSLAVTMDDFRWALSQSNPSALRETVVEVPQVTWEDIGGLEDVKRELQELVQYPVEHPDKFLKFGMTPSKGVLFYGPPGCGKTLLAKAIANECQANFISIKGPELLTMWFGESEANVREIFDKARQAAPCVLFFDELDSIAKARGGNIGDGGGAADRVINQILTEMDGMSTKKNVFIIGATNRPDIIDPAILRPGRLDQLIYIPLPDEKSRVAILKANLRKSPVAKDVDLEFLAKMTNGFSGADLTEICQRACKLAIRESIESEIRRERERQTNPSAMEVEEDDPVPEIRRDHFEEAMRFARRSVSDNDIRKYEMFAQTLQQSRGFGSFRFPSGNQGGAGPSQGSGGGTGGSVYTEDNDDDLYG
LYPLA2 counter – blocks human lysophospholipase 2, a PME1 counter-screen; 0.38% of 320,000 active; inhibition, % at 5.9 µM; recombinant LYPLA2, FP-Rh probe fluorescence polarization;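 active means inhibition above the screen-wide mean plus 3 SD, limit set per campaign, cut at about 26% in these data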;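 further: 0% = LYPLA2 with DMSO and 100% = wells lacking LYPLA2 enzyme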
LYPLA1 inh – counter-screen for PME1 inhibitors: inhibitors of human LYPLA1; O75608; recombinant LYPLA1, FP-Rh probe fluorescence polarization; inhibition, % at 5.9 µM; 0.16% of 320,000 active; AID 2174;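 active means inhibition above the mean of all tested compounds plus 3 SD, set per campaign, cut at about 14% in these data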;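 further: inhibitors block serine hydrolase probe labeling of LYPLA1 so polarization falls; 0% = enzyme with DMSO and 100% = wells lacking LYPLA1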
DTT redox prof – compounds producing H2O2 with reducing agent – biochemical, NIH compound library profiling, artefact control for MLSCN library redox annotation, primary screen; DTT-dependent redox cycling H2O2, phenol red/HRP absorbance; 100% = 100 µM peroxide control, 0% = buffer; activation, % at 10 µM; 0.03% of 200,000 active; AID 878;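 active means activation of at least 50% relative to the plate's high and low controls in the primary single-dose screen; inactive means activation below 50%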;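 further: compound incubated with DTT at 0.8 mM final as the reducing agent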
p97 confirm – human p97 ATPase inhibition, confirmation. shares compounds with p97 inhibitor. recombinant p97 ATPase, Kinase-Glo ATP luminescence. inhibition, % at 8 µM. 44% of 760 active. AID 1517;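 active means percent inhibition of p97 ATPase above a set limit, the primary screen's mean plus 3 SD, cut at about 15% in these data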;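 further: 0% = DMSO wells and 100% = wells lacking p97 protein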
* = called active by the depositor; x = no result shown; ! = repeats disagree.

SMILES	p97 inhibitor	LYPLA2 counter	LYPLA1 inh	DTT redox prof	p97 confirm
CC(C)N1C(=O)CC(Nc2cccc3cccc(N)c23)C1=O (centres undefined)	18.1*	x	x	-1.4	2.9
Cc1ccc(NC(=O)C(c2ccccc2)N2CCN(CC(=O)N3CCOCC3)CC2)cc1Cl (centres undefined)	x	1.2	-0.2	x	x
CC(=O)N1CCCC(N2CCN(c3cccc(C(F)(F)F)c3)CC2)C1 (centres undefined)	x	3.6	1.1	x	x
O=C(CSc1ccc(F)cc1)Nc1ccccc1Br	15.3*	-4.8	-4.3	0.0	4.3
CC1=NN(c2ccc(Cl)c(C(=O)O)c2)C(=O)C1	33.5*	2.9	1.1	0.1	6.2
O=S(=O)(c1ccc2oc(=S)[nH]c2c1)N1CCCCC1	21.3*	2.2	-4.3	x	3.9
O=C(O)c1cc(-c2ccco2)nc2cc3ccccc3cc12	29.8*	3.0	-1.5	x	23.3*
COc1ccc(-n2nc(C(=O)NCC(=O)N3CCN(C)CC3)c3ccccc3c2=O)cc1OC	4.3	7.1	0.6	0.3	x
O=C(N/N=C/c1coc2ccccc2c1=O)c1cc(O)cc(O)c1	30.4*	x	x	0.1	32.9*
O=C1CCC/C1=C/Nc1ccc(Cl)cc1	3.0	0.7	0.3	2.6	x
CCn1c2ccccc2c2cc(NC(=O)CSc3nnc(-c4cccc(C)c4)o3)ccc21	15.3*	-4.6	-7.7	0.2	23.7*
Oc1ccc2ccccc2c1C=NCc1cn2ccsc2n1	40.0*	0.3	-0.1	2.8	7.4
O=C1CCC(C(=O)OCC(=O)N2N=C3/C(=C/c4ccccc4)CCCC3C2c2ccccc2)N1 (centres undefined)	-9.6	11.1	0.9	-0.6	x
CCOC(=O)NC(=O)CSc1nc2ccccc2[nH]1	16.4*	0.7	-1.9	0.1	5.7
CCCCNC(=O)c1ccccc1SCc1c(C)noc1C	x	-2.9	0.1	x	x
COc1cccc(NC(=O)COC(=O)c2ccc(S(=O)(=O)NCc3ccco3)cc2)c1	1.2	0.9	0.9	0.2	x
CCOc1ccccc1C(=O)Nc1cc(Cl)ccc1O	17.6*	-13.0	-15.5	0.6	23.2*
COc1cc(NS(=O)(=O)c2ccc(C)cc2)c2ncccc2c1	2.1	-4.0	-5.1	-2.5	x
CC1(OC(=O)c2ccc(Cl)nc2)C(=O)C=C2C=C(c3ccsc3)OC=C2C1=O (centres undefined)	x	6.9	0.1	x	x
O=C1C=C(Nc2ccccc2C(=O)O)c2ccccc2C1=O	22.8*	4.6	0.8	x	21.1*
Clc1ccccc1C1CC(c2ccccc2)=Nc2ccccc2N1 (centres undefined)	14.9*	-1.2	-4.3	x	6.5
CCc1noc(C)c1C(=O)OC(C)C(=O)Nc1ccccc1OC (centres undefined)	x	2.4	1.8	x	x
O=C(CCl)NNC(=O)c1c(O)c2ccccc2[nH]c1=O	20.7*	4.0	3.2	x	32.0*
N=C1/C(=C\c2ccc(SCc3ccco3)o2)C(=O)N=C2SC=NN12	17.5*	-56.6	-27.1	-0.8	16.1*
CCOC(=O)C1(Cc2ccccc2C)CCCN(S(=O)(=O)CC)C1 (centres undefined)	x	-4.3	-2.7	x	x
SMILES	p97 inhibitor	LYPLA2 counter	LYPLA1 inh	DTT redox prof	p97 confirm
CSc1nsc2nc(=O)c(/C=C3\C(C)=Nc4ccccc43)c(N)n12	21.0*	x	x	-2.0	38.2*
COc1ccc(S(=O)(=O)Nc2nccs2)cc1OC	17.1*	5.2	1.2	-9.6	7.1
CCCC(=O)NC(c1cccs1)c1cc([N+](=O)[O-])c2cccnc2c1O (centres undefined)	2.7	2.9	-5.3	0.0	x
Cc1c(N=C2C=C(Br)C(=O)C(Br)=C2)c(=O)n(-c2ccccc2)n1C	27.4*	x	x	0.1	8.0
C=CCN1C(=O)/C(=C/c2ccc(OC(C)=O)c(OCC)c2[N+](=O)[O-])SC1=S	10.3	x	x	-0.8	x
CC1=C(C)CC2(SC1)C(=O)N(c1ccccc1)N=C2N (centres undefined)	1.6	7.0	1.6	-0.2	x
O=C(Nc1cc(Cl)ccc1N1CCOCC1)C1=COCCO1	x	-1.8	0.5	x	x
Cc1ccc(-c2nnc(NCc3nc4ccccc4[nH]3)c3ccccc23)cc1S(=O)(=O)N1CCOCC1	15.2*	-34.8	-18.2	0.3	12.4
Cc1c(Br)c(=O)oc2c(Br)c(O)c(O)cc12	24.3*	3.0	5.1	-0.5	31.2*
Cn1c2ccccc2c(=O)c2c(=O)n(Cc3ccco3)c(-c3ccc(Cl)cc3Cl)nc21	33.4*	2.3	-1.0	x	24.2*
Brc1ccccc1C1CC(c2ccccc2)=Nc2ccccc2N1 (centres undefined)	1.9	3.1	-3.5	1.7	x
CCOC(=O)CCSc1n[nH]c(=S)s1	2.0	-2.3	-2.4	x	x
